Results on 108 sequences are retold here after PubChem BioAssay AID1508600 (Functional Genomics Laboratory (NCATS/FGL), 2020).

In all, about 53,000 sequences went through this assay and about 3,700 (7%) were called active. Many of the other results were omitted from the sample, so actives are more common in it than they were. A number with no mark means an inactive call.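 The calls were made as follows: active = gene knockdowns whose robust z-score for IL-1 alpha signal is at least 2 or at most -2, so actives lie on both sides; inactive = the rest.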

This assay in a line: Components of the Cytosolic LPS Sensing Pathway: Gene Identification via Genome-wide siRNA Screen. Particulars: RAW264.7 macrophages, IL-1a HTRF, actives lie on both sides, screened at 100 nM (by protocol), cells primed 5 h with Pam3CSK4 first. From the text:
Non-canonical inflammasome activation by cytosolic LPS is a critical component of the host response to Gram-negative bacterial infection, however we lack a comprehensive understanding of the cellular processes that control this pathway. Here we describe a genome-wide siRNA screen to identify genes regulating the mouse macrophage IL-1 alpha response to cytosolic LPS.
RAW264.7 cells were maintained in complete DMEM media, comprising DMEM with 4.5 g/L glucose, 10% FBS (Gemini Bio-Products, West Sacramento, CA), 2 mM Glutamine (Lonza) and 20 mM HEPES (Lonza), hereafter complete DMEM.
The RNAi screen was conducted in 384-well format using the Ambion Silencer Mouse Genome siRNA Library (#4391425), which consists of three unique, nonoverlapping, nonpooled siRNAs for each of 17,000 gene targets. siRNA reagents ([…]) were stamped into 384-well white flat-bottom microplates (Corning, 3570) using a Velocity11 VPrep liquid handling system (Agilent) integrated into a BioCel robotic platform (Agilent) in columns 1-22, leaving columns 23-24 empty for negative (Ambion, Negative control #1) and positive (mouse Casp4) controls, respectively. The median value of each plate's negative control column was used to normalize sample wells, and the positive control was used to assess transfection efficiency and assay performance.
Lipofectamine RNAiMAX Transfection Reagent ([…]; Invitrogen) was added in […] serum-free, antibiotic-free media to plate wells using a Thermo Scientific Matrix WellMate and Microplate Stacker. Plates were incubated for 45 min at room temperature to allow for the sufficient formation of siRNA-lipid complexes. Cells were seeded at a density of 1x10^4 cells per well in 20 microL media containing 20% (vol/vol) FBS without antibiotics. The final concentration of siRNA in each well was 100 nM. Cells were cultured for 48h at 37 degrees C in 5% CO2 before addition of […] of TLR ligand Pam3CSK4 for 5 hours. The medium was then removed, replaced with […] growth media and cell were transfected with […] of LipidA and TransIT-TKO (Mirus) for 24 hour. At the end of the LipidA treatment, […] of supernatant was transferred to a 384 Greiner Bio-one non-binding low volume plate and […] of IL-1a HTRF reagent (Cisbio, 62MIL1APEH) was added and incubated at room temperature overnight. The plates were read on an EnVision plate reader (PerkinElmer). Cell viability was measured by adding 20ul Cell Titer Glo to the original plate and running a luminescence read on the EnVision. The quantified IL-1a signal for each siRNA gene-targeted well was divided by the median of the negative control wells and multiplied by 100 to achieve a negative control normalized value for each well/siRNA. This normalized value was then used to generate a robust z-score by first taking the log of each value and then by subtracting the median and dividing by the […].
On the technique in general: Time-resolved FRET reads energy transfer from a long-lived donor to a nearby acceptor.
As for GGAUAUAACUGCUAUGGUUTT against Rhebl1, the z-score was -0.241.

GGAUGUCUGGAAUGAAACATT against Slc17a4: the z-score was -3.16 (active).

As for GGUGCAAGUUCCCAUUAUATT against Tpsab1, the z-score was -0.405. Regarding GGUGUGAGUGUAAGUUUAUTT against Wnt16, the z-score is 1.1. In the case of CGGCUCCAGGCAAAUAUGGTT against Ezh1, the z-score is -1.64. Turning to “GGUAAGUUAAAUGAUGACATT against Ccdc148”, the z-score is -0.896. Under GGUUUCGUAUAAAUUCUCUTT against Ank stands 1.53; under CCCAAGCAAUUACAGUACUTT against Olfr263, -0.543; under GCCGCUAACUAAAGUCAAATT against Aloxe3, 1.15. Under GGAAAAGGUUAAACUUUGATT against Cenpc1 stands 0.165; under CCCACUCUUUGUGUACUGATT against Olfr262, -2.1 (active); under GGAUGUUGUGGGAAAUGACTT against Plaat1, -0.27. With GGGCAUGGGAUUUAAUUCUTT against Dnajc11 the figure was 1.54.

In the case of GGUAGAAUUGUGAUCUCAGTT against Bco2, the z-score is -0.411. With GGACGACAUGAUUUUCGAGTT against Atp1b1 the figure was -0.399; with CCACUUAGGUUAGAAAGAATT against R3hdm1, -0.77. With GGAGCUUCUAGACUGUACCTT against Lrmp the figure was 2.03 (active); with CUCACAAGUCAAAGCCUACTT against Zfp182, 0.121; with GGAGAGGAUGCAUGUAAAATT against Fbxl22, -1.19. With CGAAACUUACCAGGAGUCGTT against Ttyh2 the figure was -2.31 (active); with GGCCUCCAAAUGAACAGCATT against Trmt61a, -0.365. Consider GGAUAAGAGACAAUGAAUUTT against Fut7, for which the z-score was -1.19.

With CGGAAGAAGCCAGUUAAGATT against Apol9b, the z-score was 0.665. With GGGCAAUUUGGAGCUUACCTT against Erbb2 the figure was -0.952; with GGAUUCCAUCUUUGUAUGATT against Cbr4, 0.689. Regarding CCAGCUUUUGUUUGUUAGATT against Trappc11, the z-score is 0.56. Under GCCACGGCCAGUAAAACAUTT against Cdcp1 stands 0.335; under GGGUGAUGCCCUUGAAUCUTT against Twf2, 2.48 (active); under GGAGGAUGCAAUUUUUAACTT against Sult1e1, 0.771.

As to CCAUGGCCUAGAGCUGGAUTT against Unc5cl, the z-score was 0.315. Turning to GGUUGGUAGACUGUGCUUGTT against Hgsnat, the z-score is -2.56 (active).

CGGAGUUCAGCAUUUACCCTT against Shld2: the z-score is 0.428. Consider GCUAAAUUACACAUUGACCTT against Vcam1, for which the z-score is 0.226. For GGAAAAAAGGAUUUCAAACTT against Rad9b, the z-score is 1.3. On to GGGCUGAUGAGCAAAGCAUTT against Setd4, for which the z-score is -1.01. As to GGCCAUAACACAAAUGUAGTT against Prpf4, the z-score was 0.554. On to GGCCAGACCUUUGUGAAUGTT against Ctse, for which the z-score is -1.96. As to GCACUGUGAAUUUGUCAUUTT against Umps, the z-score was 1.22.

On to GGCAUGGAAUCUGUUGUACTT against Olfr603, for which the z-score is 2.45 (active). With CCAUGGUACUAAUGUAAAUTT against Eef1e1, the z-score was 0.797. Under GGCCACCUAUGAUGGAAAUTT against Kdelr2 stands -0.379; under GGAAUUCAAUGACGUGUACTT against Mapk14, 0.493; under GCUAGGUGUUUGAAGCCUCTT against Mixl1, -0.834. With CGUGGCUCACAAUAAAUGCTT against Cfd the figure was 0.385.

For the sequence GGUGUCAACCAGUUGUUUUTT against Nr2c1, the z-score is -1.2. Under GGUUGUGAAUGUAAGUGAGTT against Entpd1 stands -0.787; under GGUGCAGAGAAGAACAAGATT against Inpp1, -0.993. With GGAAAAUCACAAUCACUUGTT against Ccdc43 the figure was -0.669. With GGUUCAGAUGGGAAAAAGGTT against Khdrbs2 the figure was -2.41 (active); with GGUGACACAGCUGCUUUUCTT against Dact2, 0.107; with CGAGUAUCCCGUCAAGUUGTT against 6820408C15Rik, -0.699. In the case of GGAUUAUGCAAGUUACAUUTT against Nsf, the z-score was -0.63. In the case of GCCUGUUGCUAUGAAUGGUTT against Zfp597, the z-score is -0.353. With GGUUCUGGCUGGAAUCUACTT against Gnl1 the figure was -0.987; with GCCUAGCUGAAAACGUGUCTT against Cog4, 5.04 (active). With CCGCAUGUUUGGAAAGGAUTT against Cabp4 the figure was -0.484.

As to GGCUGCUUAACCUUGAUAATT against Lrrd1, the z-score was 0.529.

Regarding GUACUAGCUAAUUGGGCCATT against Speer4b, the z-score was 0.651.

Regarding GGAGGUCAGACCAGUUUACTT against Htr3b, the z-score was 2.15 (active).

Consider GCCUGACGGCACGUAUGUATT against Acox1, for which the z-score was 0.527. Consider GGCAAUACAAACAAGUUCUTT against Klhdc2, for which the z-score was 1.05. Under GGGUACAGACGAUGUUUGATT against Unc45b stands 0.347; under GGAGACAUGGCAUCCAAAUTT against Cnr1, 3.14 (active); under GGAGCUACACACAUAGGAATT against Clec2h, 0.891. Under GAGCUAAGCAAGAUGCUAGTT against Sox17 stands 3.97 (active). Under GGAGGAUGGCUUUACCGCATT against Mib2 stands -1.64; under AAUCUUGAGAGAUUUCUCCTT against Scd2, -0.047; under CAAAGCCACCUCGCCCUAUTT against Nkx2-6, -0.0586. Take GGAGCAUCCCGACUACAAGTT against Sox21: the z-score was 3.54 (active).

Turning to GGGCUUAUGGAGUUGUAAATT against Avpi1, the z-score is -0.633. Under GAAUGAACUGCUGAAAAAGTT against Klra16 stands 0.462. On to “GCAGACAGAUCGCUUCAACTT against Dok4”, for which the z-score was -0.882. With GGAAGCAGAAGCUAAAGUGTT against Ubap1, the z-score was 2.11 (active).

Regarding GGACCUGUAUUCACACCUUTT against Wdr61, the z-score was 0.0931.

As for GGUGUUGGCUCACAACCAATT against Fam234b, the z-score is -1.67. Under GCUUCAUGCACGGUUCUAUTT against Cib2 stands 1.65; under GGAGAAAAAGAGAUAAGGUTT against Ppp2r2b, -0.893. As for GGGAGAGUAAUGUGGACAUTT against Slc37a2, the z-score is 3.86 (active). As to GCCACGACACGAUGACAUATT against Plcxd1, the z-score was 0.918.

As to GGAUGAAAUUGGAAAGGGCTT against Camkk2, the z-score was -0.0472. Under GCGGAUUCAGCUGAUGAUGTT against Sash1 stands -1.32. With GCAUCAGAGAAGUGCGAGCTT against Pafah2 the figure was -0.0121; with GGUGAUUCCAUUACCUAGUTT against Pde12, 0.572; with GGACACUUCCAAGUAUUGGTT against Tns1, -2.11 (active). For the sequence GGAGCAGUUGUGUUUAACATT against Psg17, the z-score was 0.596. Under GGAUAUAACCAUCCUCUGUTT against Zscan29 stands 0.578.

On to GGUGCUAUGGAAAAUCAAGTT against Dcaf1, for which the z-score is -1.04. For the sequence GGCGAGUUUAUAGAAGAAATT against Phf19, the z-score was 1.35. For GGAGAGUGCUGAUGUUCUGTT against Rhox6, the z-score is 2.26 (active). With GGGAAAAGCACGUUCUUGCTT against Arl10, the z-score is 0.34. With CCAAGUCCCUUUGUGGUGUTT against Twnk the figure was -0.749; with GCAUCGUUAUGCGCCUCACTT against Neurog2, 0.297; with GCCUUCUGAGAUAGUAGAUTT against Zcchc17, 0.756.

Regarding GGGCUUGUAUCUACCAUGGTT against Strbp, the z-score is 2.18 (active).

For the sequence GCCUUAGGGAGUGUUAAAATT against Spink8, the z-score is -0.304. On to GCUUGAAUCCGAUUUGUUATT against Gramd1c, for which the z-score was 0.296. Under CCCUCAAAACCUAUGCCUUTT against Ugt1a2 stands 0.715; under GGAGGAGAUGAUAAAGAUUTT against Glyr1, -0.987. Under GCAGUGUCUAGGACAGUCATT against Pdcd5 stands 0.0243; under CCCACUAAAAUCCUAUCUCTT against Ggta1, -2.57 (active); under GGGUGAUCUGUAGUAUUUUTT against Olfr574, -0.879. With GGUUGAUGAUAGCUCUGAATT against Opn1mw, the z-score is -0.22. Under GGCAAUCAUGUGGACUUCATT against C230071H18Rik stands 0.714; under GGGAAUUUAAUUUUUCGUGTT against Sfn, -0.642; under GGCUACAACCAAAUCUUCATT against Papln, 0.873. With GGUGUUAAUCCAGUUCAAUTT against Bbs12, the z-score was 2.26 (active). With GGUGAAGCAUCAGUGACAATT against Ubxn4 the figure was 0.734; with CCGCGUGUGCUCCUUUUUGTT against Zcchc3, -0.627.
